PubChem BioAssay AID1259319 (Sanford-Burnham Center for Chemical Genomics, 2017)
Out of some 3,000 compounds screened, about 1,800 (60%) were called active.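 The calls were made as follows: active = activation at or above a set limit, or at least 3 SD above the negative control mean; inactive = the rest.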 So high a share suggests a set chosen from earlier hits. Not all results are given here.

Target: Nuclear receptor subfamily 1 group D member 1 (Homo sapiens) (UniProt P20393)
Assay: modulators of Rev-erb alpha DNA binding, confirmation, biochemical, FITC-DNA, fluorescence polarization, single point (AID 1259319);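 also: 0% = 35 nM protein with DMSO and 100% = 750 nM protein high control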
Conditions: 90 min, at 25 µM, active compounds read high

Nuclear receptor subfamily 1 group D member 1 (Homo sapiens), sequence (P20393 whole entry, looked up): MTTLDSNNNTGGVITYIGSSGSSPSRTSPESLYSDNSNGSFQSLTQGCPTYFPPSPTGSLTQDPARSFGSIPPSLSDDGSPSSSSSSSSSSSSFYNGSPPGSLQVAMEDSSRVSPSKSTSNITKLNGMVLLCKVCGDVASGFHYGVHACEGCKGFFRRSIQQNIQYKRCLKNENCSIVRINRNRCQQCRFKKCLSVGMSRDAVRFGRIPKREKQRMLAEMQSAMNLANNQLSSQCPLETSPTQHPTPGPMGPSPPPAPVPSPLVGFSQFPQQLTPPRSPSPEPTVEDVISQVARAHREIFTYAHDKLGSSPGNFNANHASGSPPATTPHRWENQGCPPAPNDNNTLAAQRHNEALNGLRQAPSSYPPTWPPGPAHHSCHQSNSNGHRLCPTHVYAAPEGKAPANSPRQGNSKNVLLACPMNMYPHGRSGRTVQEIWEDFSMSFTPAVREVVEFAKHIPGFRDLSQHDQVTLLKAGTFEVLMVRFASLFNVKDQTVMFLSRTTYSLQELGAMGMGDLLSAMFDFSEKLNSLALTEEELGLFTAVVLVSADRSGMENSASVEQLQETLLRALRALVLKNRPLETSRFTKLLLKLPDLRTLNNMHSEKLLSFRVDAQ

Structure (SMILES)	activation
C=CCn1c(=NC(=O)c2cccs2)sc2cc(NC(C)=O)ccc21	33.8% (active)
CCOc1ccc2nc(Cl)c(C3CC(c4ccccc4)=NN3C(=O)c3cccs3)cc2c1 (stereo unspecified)	-0.503% (inactive)
Cc1nc(SCC(=O)Nc2cc(C)on2)c2c3c(sc2n1)CCCC3	43.7% (active)
Cc1sc2ncnc(N3CCC(C(=O)Nc4nc5ccc(Cl)cc5s4)CC3)c2c1C	51% (active)
CCOC(=O)c1c(C)oc2cc(Br)c(OCC(N)=O)cc12	40.3% (active)
Cc1cc(NC(=O)CSc2nc3cc(Cl)ccc3c(=O)n2Cc2ccco2)no1	16.1% (inactive)
S=c1nccc(-c2cc(Cl)sc2Cl)[nH]1	36.6% (active)
Cc1nn(C)cc1N1C(=O)c2cccc3c(N)ccc(c23)C1=O	181% (active)
COc1ccc(-n2nc(C(=O)NCC(=O)Nc3cccc(C)n3)c3ccccc3c2=O)cc1	10.2% (inactive)
CC(C)Cn1c(CN(Cc2ccccc2)Cc2ccccc2)nc2c1c(=O)n(C)c(=O)n2C	48.3% (active)
CC(C)C(C)NC(=O)COc1nc2ccccc2nc1N(C)C1CCCCC1 (stereo unspecified)	7.89% (inactive)
COc1ccc(/C=C2\SC(=S)N(CCCC(=O)NC3CCCC3)C2=O)cc1OC	31.3% (active)
COc1ccc2[nH]c(C(=O)Nc3ccccc3Cl)cc2c1	30.5% (active)
Cn1c(=O)n(C)c2cc(/C=N/NC(=O)c3cccc(Br)c3)ccc21	8.29% (inactive)
COc1cc(OC)cc(-c2nc(=S)n3ccsc3n2)c1	2.77% (inactive)
CN1/C(=C\C=C2\N=C(c3ccc(F)cc3)OC2=O)C(C)(C)c2ccccc21	5.84% (inactive)
O=C(NCc1ccc(Cl)cc1)c1cc2c(nc3sccn32)s1	19.2% (active)
CCOC(=O)c1ccc(NC(=S)Nc2cc(C)cc(C)n2)cc1	4.33% (inactive)
Cc1cc(C)c2c(-c3ccc(F)cc3)c(C#N)c(=O)n(C)c2n1	24.5% (active)
COc1ccc(S(=O)(=O)N2CCOCC2)cc1C(=O)Nc1nc2ccccc2s1	20.7% (active)
O=C1CCCC2=C1C(c1ccccc1)n1c(s/c(=C/c3cccc(F)c3)c1=O)=N2 (stereo unspecified)	30% (active)
Cc1cc(=O)oc(C)c1C(=O)N1CCCCC1	-0.804% (inactive)
COc1ccc(-c2nn(C)c(=O)c3ccccc23)cc1NC(=O)COc1ccccc1	33.9% (active)
O=C(COc1ncnc2c(Cl)cc(Cl)cc12)N1CCN(S(=O)(=O)c2ccccc2)CC1	14.4% (inactive)
CCOC(=O)c1ccc(NC(=O)c2c(NCc3ccccc3)[nH]c(=O)[nH]c2=O)cc1	1.79% (inactive)
C=CCNC(=O)CC12CC3CC(C1)CC(CC(=O)NCC=C)(C3)C2	-0.299% (inactive)
